# Results reported in the supplement of paper PMC3334620.
# In all, about 33,000 sequences were measured (“E-score (-0.5 to 0.5)”: median about -0.041, highest 2% from about 0.37 on). The full list was thinned out, with the highest values kept by preference.
# Target: T1, Ecm22 (UniProt Q05958)
# T1 sequence: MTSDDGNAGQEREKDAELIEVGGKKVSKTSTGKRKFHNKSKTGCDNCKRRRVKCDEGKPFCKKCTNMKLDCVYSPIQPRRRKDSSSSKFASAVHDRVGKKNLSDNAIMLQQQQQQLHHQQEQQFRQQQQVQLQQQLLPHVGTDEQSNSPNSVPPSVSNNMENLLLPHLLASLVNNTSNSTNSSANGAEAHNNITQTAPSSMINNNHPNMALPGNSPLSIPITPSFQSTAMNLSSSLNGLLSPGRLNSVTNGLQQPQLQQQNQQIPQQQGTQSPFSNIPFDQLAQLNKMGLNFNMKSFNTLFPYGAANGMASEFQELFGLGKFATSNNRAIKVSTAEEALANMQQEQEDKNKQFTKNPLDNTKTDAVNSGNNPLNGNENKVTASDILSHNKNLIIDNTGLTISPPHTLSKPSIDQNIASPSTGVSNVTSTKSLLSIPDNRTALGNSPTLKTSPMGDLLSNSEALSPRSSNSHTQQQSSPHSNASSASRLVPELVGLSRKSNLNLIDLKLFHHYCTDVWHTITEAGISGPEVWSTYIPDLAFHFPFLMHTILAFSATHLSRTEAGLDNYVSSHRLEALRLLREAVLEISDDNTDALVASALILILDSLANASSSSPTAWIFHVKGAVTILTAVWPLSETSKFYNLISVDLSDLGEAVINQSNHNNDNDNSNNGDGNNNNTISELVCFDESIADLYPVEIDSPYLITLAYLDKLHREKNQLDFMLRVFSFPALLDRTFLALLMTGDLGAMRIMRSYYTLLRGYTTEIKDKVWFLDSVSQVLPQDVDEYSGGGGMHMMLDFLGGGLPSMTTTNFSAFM
# Test: PBM E-score (8-mer binding enrichment) (E-score (-0.5 to 0.5)); higher = stronger / more preferred TF binding
# Details: protein concentration: 200 nM; construct: GST-full length
# Procedure, shortened: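 Yeast transcription factors carrying a GST tag, as full-length proteins or DNA-binding domains, were produced by PURExpress in vitro transcription/translation. About 100-200 nM protein was applied to universal all-10-mer Agilent arrays, double-stranded by primer extension on fresh or once-stripped slides. Bound protein was detected with fluorescent anti-GST, and scans were normalised with masliner. The Universal PBM Analysis Suite gave each ungapped eight-base word, pooled with its reverse complement, an E-score, a modified Wilcoxon-Mann-Whitney statistic.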
row,Sequence,PBM E-score
1,GCATGCCA,0.0106
2,GACCTTCA,-0.0961
3,AGTACGAG,0.456
4,CTCGGTTA,0.383
5,ATTCTAAA,0.095
6,ATACGAAC,0.474
7,AGCGACAT,0.214
8,AGTACCGA,0.0799
9,GACGATAC,0.127
10,AACGATGC,0.348
11,AGTGGAGA,-0.128
12,ACGAGACG,0.394
13,ATACGGTC,0.383
14,ACGAGCTC,0.39
15,AAGATCAA,-0.0315
16,GCGAGCTA,0.248
17,AGACGGCG,-0.0146
18,AAGTACGC,0.0885
19,GTACGATA,0.456
20,TCCCCGGA,0.00406
21,GGTAAACA,0.129
22,CACGTAGC,-0.026
23,CACGAACC,0.0995
24,AAGGTACT,0.0334
25,TAATCGGA,0.16

row,Sequence,PBM E-score
1,GGCGTAGA,0.0225
2,ACGAGTTG,0.371
3,ACTCGTCC,-0.139
4,CCCTACGG,-0.215
5,CACGAGCG,0.201
6,GATATGCC,-0.108
7,AAAGCTGT,-0.108
8,AAGGCGCA,-0.0313
9,AGGTCCCC,-0.33
10,AGCCGGAA,-0.0725
11,AACGAGCG,0.459
12,AGCGTATG,0.136
13,CCGGGTAC,0.291
14,ATAGGAAA,-0.0768
15,ATTCGTGA,-0.00041
16,ATGTCGTG,0.0288
17,ATTGCAGG,-0.00797
18,CTTTCGGA,0.0148
19,GTCGCAGA,0.123
20,CACGAAGA,0.226
21,CGGGTCGC,0.187
22,AAAAACAG,-0.0439
23,CCAGGGCA,-0.108
24,ACCGTCGT,0.404
25,ATAGTCGC,0.146

row,Sequence,PBM E-score
1,GGCTACAA,0.042
2,CCTCGTAG,0.41
3,CAGAGTCA,-0.226
4,ACAATCGC,0.226
5,AAGGTACC,-0.0364
6,AGTACCAT,0.0273
7,AAAACGAG,0.362
8,ATCTCCTC,-0.0702
9,GTCCGAGA,0.253
10,AAACGGGT,0.319
11,AGCTCGTG,0.182
12,CTTTACGA,0.464
13,GACGAACC,0.0132
14,CCTCGGAC,0.246
15,CATTCGCA,0.0842
16,CGCGAGAG,0.233
17,CTTTACCA,-0.226
18,CAAACGAC,0.442
19,ACTACGAC,0.329
20,GAACCGTA,0.248
21,GTACGGGA,0.419
22,CCGTATAA,0.473
23,CATGCGGG,-0.05
24,ACGACGAC,0.364
25,CGAAGGCG,0.124

row,Sequence,PBM E-score
1,ACGGCACT,0.0515
2,GCGTTTAC,0.227
3,CACGTACC,0.285
4,ATACGGAA,0.374
5,ATGAAGGC,-0.102
6,ACTTCCAA,-0.156
7,CGTAAAAG,0.367
8,CTGCCTCA,-0.257
9,AGTAGCGA,0.153
10,ACCCTACC,-0.0742
11,CTCTACGA,0.37
12,AAACGGCT,0.259
13,TGACGAAA,0.061
14,AGGTGCTG,-0.371
15,CACGTAAA,0.106
16,CTAGAACA,-0.0457
17,ACCCGTAC,0.374
18,TCTCGTCA,0.0737
19,ATGGTCTG,-0.0872
20,ACGGGTTA,0.217
21,AGTAAAGA,-0.225
22,AGAACGGA,0.0615
23,CCTCGGGC,0.0916
24,CACGAAAA,0.153
25,AGCGACGA,0.195

row,Sequence,PBM E-score
1,CCGACGTA,0.208
2,ATCGTGTA,0.25
3,GTTCGTGA,0.141
4,AATGCAGC,-0.147
5,GTGTACCA,0.0289
6,GTTTAGTA,0.271
7,ACGAGACA,0.315
8,ACCCAGCG,-0.184
9,ATTCTTAC,-0.026
10,AGACCAGC,-0.283
11,CTTTATAC,0.23
12,GTCTCGGA,0.242
13,TAGGGATA,-0.165
14,AGTACGAT,0.407
15,GGACGACC,-0.107
16,CCGTCGTC,0.0655
17,AGGAACGG,0.459
18,ACGTATGA,0.17
19,GGTACAGA,-0.0866
20,ATAGTACG,0.325
21,ATAGCTCC,-0.169
22,ATTAAACC,-0.0934
23,CGCGATAG,0.135
24,TAGAACTA,-0.0234
25,AGTACAAC,0.0262

row,Sequence,PBM E-score
1,AAACGAAT,0.453
2,ACGGTTTA,0.0698
3,CCGTTCGA,0.152
4,CACGAGAC,0.0819
5,ATAAGGAG,-0.0163
6,CTGAACTA,-0.092
7,ACGTTTCA,0.107
8,CTCTCGAA,-0.0852
9,CTTTCTCA,0.00463
10,CAGCGTCG,0.0918
11,ACGCTGGA,0.126
12,AACGAATG,0.429
13,ACAATCCT,-0.0917
14,CCGTAGCA,0.165
15,AACGGCGA,0.381
16,ATCGTATG,0.438
17,GGCATCCC,-0.315
18,ACCGCTAA,0.144
19,CTTTCGTC,0.0061
20,CGTTCCCA,0.443
21,CTTTTCCA,-0.271
22,GCGTACCC,0.229
23,AAGAACGA,0.453
24,AGGAGCTA,-0.138
25,AATCGACC,-0.0105

row,Sequence,PBM E-score
1,ACGACTCT,0.308
2,CCCGTAGC,0.154
3,AAGTCGTG,-0.0717
4,CGAACGTA,0.214
5,CAAACGAG,0.463
6,AACGATCA,0.346
7,AAACGAAA,0.449
8,GCGAAGCA,0.0616
9,TCGTACAA,0.49
10,AGTATGGA,-0.115
11,CGTATGAC,0.407
12,AATACGAC,0.429
13,ACGTCGTA,0.464
14,TAACGAAA,0.296
15,GGGGGTTA,-0.298
16,AGTACGAA,0.42
17,AAGAGACG,0.0921
18,CGTACAGA,0.382
19,CTATACTC,0.0609
20,TAACCGTA,0.375
21,GGAACGCA,0.23
22,AAATTCTG,-0.0343
23,GGTCGTAC,0.482
24,GGCACAAA,-0.134
